Some test systems named below: DU-145 prostate; K-562 leukemia; MALME-3M melanoma; MDA-MB-231 breast; RXF 393 renal; SF-268 CNS; SF-295 CNS; SF-539 CNS; UACC-257 melanoma; M14 melanoma; HCT-15 colon; HT29 colon; SNB-75 CNS; SNB-19 CNS; U251 CNS; SK-MEL-5 melanoma; UACC-62 melanoma; LOX IMVI melanoma; SK-MEL-28 melanoma; PC-3 prostate.
What all share (test): NCI-60 one-dose screen, 48 h (100 = growth as untreated, 0 = no growth, -100 = all killed)
What all share (details): 10 µM

The panel holds about 83,000 compounds, 20% with a hit somewhere; the sample as a whole holds those more often.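 48-hour exposure, single concentration, 96-well plates; percent growth endpoint where 0 means no net growth. Active: below 10.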 A number with no mark means an inactive call. Activity calls are given as the source filed them.

On to `FC(F)(F)c1ccc(-c2cnc(Br)nc2NC2CCCCCC2)cc1`, for which the growth was 74.9% with DU-145 prostate; 10.6% with K-562 leukemia; -42.4% (active) in the assay with MALME-3M melanoma; 62.4% in the assay on MDA-MB-231 breast; 52.7% in the assay on RXF 393 renal; 43.6% with SF-268 CNS. The growth in the assay on SF-295 CNS was -33.2% (active); with SF-539 CNS it was 82.4%; in the assay with UACC-257 melanoma, -1.23% (active); in the assay with M14 melanoma it was 23.1%; in the assay on HCT-15 colon, 73.1%; with HT29 colon it was 22.3%. For the same compound, the growth is 63.2% with SNB-75 CNS; 42.9% in the assay with SNB-19 CNS; 12.1% in the assay on U251 CNS; 17.9% with SK-MEL-5 melanoma; 14.4% in the assay on UACC-62 melanoma; 40.1% in the assay with LOX IMVI melanoma. The growth with SK-MEL-28 melanoma is 36.1%.
Turning to `CC(CNC(Cc1ccccc1)c1ccccc1)NC(Cc1ccccc1)c1ccccc1` (configuration not stated), the growth is 21.4% with DU-145 prostate; 8.06% (active) with K-562 leukemia; 45% with MALME-3M melanoma; 17.4% with MDA-MB-231 breast; 43.7% in the assay on RXF 393 renal; 53.5% in the assay with SF-268 CNS. For the same compound, the growth in the assay with SF-295 CNS was 61.2%; with SF-539 CNS, 52.7%; in the assay with UACC-257 melanoma, 76.9%; in the assay on M14 melanoma, 30.4%; in the assay on HCT-15 colon it was 30.6%; in the assay with HT29 colon, 4% (active). Also, the growth with SNB-75 CNS is 68.9%; in the assay on SNB-19 CNS, 61.7%; in the assay on U251 CNS, 34.3%; with PC-3 prostate, 40.7%; in the assay on SK-MEL-5 melanoma, 14.2%; with UACC-62 melanoma, 61.4%. Besides, the growth in the assay on LOX IMVI melanoma is -5.75% (active); in the assay with SK-MEL-28 melanoma it was 64.2%.
As to `Cc1ccc(-c2cc(-c3cccc(Nc4ccnc5cc(Cl)ccc45)c3)nc3nc(N)[nH]c(=O)c23)cc1`, the growth in the assay with DU-145 prostate is 105%; in the assay with K-562 leukemia, 28.1%; in the assay with MALME-3M melanoma, 108%; with MDA-MB-231 breast, 103%; in the assay with RXF 393 renal it was 90.9%; in the assay on SF-268 CNS, 91.2%. Moreover, the growth in the assay with SF-295 CNS was 102%; in the assay on SF-539 CNS it was 97.5%; in the assay on UACC-257 melanoma, 102%; in the assay on M14 melanoma it was 106%; in the assay with HCT-15 colon, 99.4%; with HT29 colon it was 97.5%. For the same compound, the growth was 76.9% in the assay with SNB-75 CNS; 84.8% in the assay on SNB-19 CNS; 88.5% in the assay with U251 CNS; 95.8% in the assay on PC-3 prostate; 99% with SK-MEL-5 melanoma; 97.7% in the assay with UACC-62 melanoma. Besides, the results for the growth in the assay with LOX IMVI melanoma and in the assay on SK-MEL-28 melanoma were 92.8% and 110%, respectively.
For `CCOC(=O)[C@@H]1[C@H](c2ccccc2)[C@H]([N+](=O)[O-])[C@H](c2cn(-c3ccccc3)nc2C)N1Cc1ccccc1`, the growth is 94.4% in the assay with DU-145 prostate; 61.4% with K-562 leukemia; 81% in the assay on MALME-3M melanoma; 68.2% in the assay on MDA-MB-231 breast; 69.9% in the assay on RXF 393 renal; 68.4% with SF-268 CNS. Further, the growth in the assay with SF-295 CNS is 81.8%; in the assay on SF-539 CNS, 81.7%; in the assay on UACC-257 melanoma, 64.2%; with M14 melanoma it was 76.5%; in the assay with HCT-15 colon, 43%; in the assay with HT29 colon, 76.4%. Moreover, the growth in the assay with SNB-75 CNS is 81.5%; with SNB-19 CNS, 77.7%; with U251 CNS it was 51.2%; in the assay with PC-3 prostate, 46%; with SK-MEL-5 melanoma, 76.3%; in the assay with UACC-62 melanoma, 60.9%. The growth in the assay with LOX IMVI melanoma was 65.6%; with SK-MEL-28 melanoma, 85.4%.
With `Cc1ccc2nc(-c3ccc(OCC(=O)N=Nc4c(O)[nH]c5ccccc45)cc3)[nH]c2c1`, the growth in the assay with DU-145 prostate is 73.3%; in the assay on K-562 leukemia, 5.23% (active); with MALME-3M melanoma, 95.8%; in the assay with MDA-MB-231 breast, 74.4%; with RXF 393 renal it was 102%; with SF-268 CNS it was 102%. The growth was 97.1% with SF-295 CNS; 100% in the assay on SF-539 CNS; 103% in the assay on UACC-257 melanoma; 77.3% in the assay with M14 melanoma; 86.3% in the assay on HCT-15 colon; 41.2% in the assay on HT29 colon. Also, the growth with SNB-75 CNS is 109%; in the assay on SNB-19 CNS, 50%; in the assay on U251 CNS, 6.05% (active); in the assay on SK-MEL-5 melanoma, 94.3%; in the assay on UACC-62 melanoma, 96.5%; in the assay on LOX IMVI melanoma, 39%. Further, in the assay on SK-MEL-28 melanoma, the growth is 102%.
In the case of `CC(C)c1ncc(CO)n1Cc1c(Cl)cccc1Cl`, the growth with DU-145 prostate was 106%; with K-562 leukemia, 92.3%; in the assay with MALME-3M melanoma, 103%; in the assay on MDA-MB-231 breast, 115%; in the assay with RXF 393 renal, 95.8%; in the assay on SF-268 CNS it was 96.5%. The growth in the assay with SF-295 CNS was 96.1%; with SF-539 CNS, 98.7%; in the assay with UACC-257 melanoma, 106%; in the assay on M14 melanoma, 109%; in the assay on HCT-15 colon it was 97.7%; with HT29 colon, 99.4%. Besides, the growth is 91.6% with SNB-75 CNS; 142% in the assay on SNB-19 CNS; 101% with U251 CNS; 94.4% in the assay with PC-3 prostate; 100% with SK-MEL-5 melanoma; 108% in the assay with UACC-62 melanoma. Moreover, the figures for the growth in the assay with LOX IMVI melanoma and with SK-MEL-28 melanoma were 104% and 120%, respectively.
For the compound `COc1ccc2nc(NC(=O)Nc3c(F)cccc3F)sc2c1`, the growth with DU-145 prostate was 105%; in the assay on K-562 leukemia it was 94.5%; in the assay on MALME-3M melanoma it was 105%; with MDA-MB-231 breast, 119%; with RXF 393 renal it was 106%; with SF-268 CNS, 109%. Moreover, the growth in the assay with SF-295 CNS is 102%; with SF-539 CNS it was 104%; in the assay on UACC-257 melanoma it was 102%; in the assay on M14 melanoma it was 104%; in the assay with HCT-15 colon, 101%; in the assay on HT29 colon, 102%. Further, the growth in the assay on SNB-75 CNS was 118%; in the assay on SNB-19 CNS, 97.2%; in the assay on U251 CNS it was 95%; in the assay on PC-3 prostate it was 95%; in the assay with SK-MEL-5 melanoma, 91.2%; with UACC-62 melanoma, 94.4%. For the same compound, the figures for the growth in the assay with LOX IMVI melanoma and in the assay with SK-MEL-28 melanoma were 106% and 103%, respectively.
On to `COc1ccc(-c2nnc(SC/C(=N\O)c3ccccc3)o2)cc1`, for which the growth in the assay on DU-145 prostate was 100%; with K-562 leukemia it was 94.2%; in the assay with MALME-3M melanoma it was 109%; with MDA-MB-231 breast, 92.3%; with RXF 393 renal, 120%; in the assay with SF-268 CNS it was 95.8%. Also, the growth in the assay with SF-295 CNS is 101%; in the assay with SF-539 CNS, 92.7%; in the assay with UACC-257 melanoma it was 121%; with M14 melanoma it was 104%; in the assay on HCT-15 colon it was 97.5%; in the assay on HT29 colon it was 95%. The growth with SNB-75 CNS was 106%; in the assay with SNB-19 CNS, 99.7%; in the assay with U251 CNS, 103%; in the assay with SK-MEL-5 melanoma, 97.1%; in the assay on UACC-62 melanoma, 81%; with LOX IMVI melanoma, 95.1%. In addition, in the assay with SK-MEL-28 melanoma, the growth was 94.3%.

(Values after PubChem BioAssay (NCI).)
